Compounds without any hit were thinned out: in the full panel of roughly 83,000, 20% have a hit.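 Results are percent growth after 48 hours of single-concentration exposure. 100 means growth as in untreated cells, lower positive values show inhibition; negative values down to -100 show cell death.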 Activity calls are given as the source filed them.
These compounds were tested on A549/ATCC NSCLC (assay: NCI-60 one-dose screen, 48 h (100 = growth as untreated, 0 = no growth, -100 = all killed)). Conditions: 10 µM unless noted.
Procedure: Growth inhibition of the A549/ATCC human Non-Small Cell Lung tumor cell line is measured as a screen for anti-cancer activity. Cells are grown in 96 well plates and exposed to the test compound for 48 hours. Compounds are tested at a single concentration, which is 10^-5 M for most compounds. The reported endpoint is percent growth (GI% or GIPRCNT), where numbers from 0 - 100% represent growth inhibition, and numbers from -100% - 0 represent cell death. For example, a value of 40 represents 60% growth inhibition. A value of 0 means no net growth occurred over the course of the experiment. A value of -40 indicates 40% of cells at the beginning of the experiment died by the end of the experiment. A value of -100 means all cells are dead at the end of the experiment.
NCI-60 Human Tumor Cell Lines Screen was performed using the standard one-dose NCI protocol, which is described in more detail at https://dtp.cancer.gov/discovery_development/nci-60/default.htm.
Compounds with GIPRCNT values below 10 were considered active. Activity score was based on GIPRCNT using the following formula: […]
Score is 0 for GIPRCNT values of 100 or above, 50 for GIPRCNT values of 0, and 100 for GIPRCNT values of -100.
For `COC(=O)[C@]1(C)CCC[C@]2(C)[C@H]3C[C@@H]4[C@H]5[C@@H]6CC/C(=N\OCC/C(N)=N/O)[C@H]5[C@@]3(CC[C@H]21)CC4(C(C)C)O6`, the growth was 71.8% (inactive).
With `C=CCN=c1sc(-c2ccc3ccccc3c2)cn1NC(=O)c1cc2ccc1CCc1ccc(cc1)CC2` the growth was 56.1% (inactive).
`COc1ccc(Oc2ccc(/C=C/C(=O)c3ccc(OC)c(OC)c3)cc2)cc1` was tested, and the growth was 81.8% (inactive).
In the case of `Cn1cc(-c2nonc2-c2c[nH]c3ccccc23)c2cc(Br)ccc21`, the growth is reported as 27.9% (inactive).
With `CC1(C)N=C(N)N=C(N)N1c1ccc(S(=O)(=O)Nc2nccs2)cc1` the growth was 96.1% (inactive).
In the case of `CCOC(=O)c1ccc[nH]1`, the growth is reported as 93% (inactive).
`CNCCCNc1nc2ccccc2c2c(=O)c3cc(Cl)ccc3sc12` was tested, and the growth was 17.8% (inactive).
For `COc1cc2c(c(OC)c1OC)C(=O)CC(c1cccc(C(=O)Nc3ccccc3Br)c1)O2` (stereo not given), the growth was 97.8% (inactive).
In the case of `O=C(Nc1cc(Cl)ccc1O)c1ccccc1Nc1ccnc(C(F)(F)F)c1`, the growth is reported as 19.7% (inactive).
`CC[C@@H](C(=O)[C@@H](C)[C@@H](O)[C@H](C)[C@@H]1O[C@@H]([C@@H](CC)C(=O)ONC(=O)c2ccccc2O)CC[C@@H]1C)C1O[C@]2(C=CC(=O)[C@]3(CC[C@@](C)([C@H]4CC[C@](O)(CC)[C@H](C)O4)O3)O2)[C@H](C)C[C@@H]1C` (stereo not given in full) was tested, and the growth was 23.8% (inactive).
For `CC1=C2CC/C(C)=C/CC[C@]3(C)O[C@H]3CC/C(C)=C/[C@H]2OC1`, the growth was 90.5% (inactive).
With `CSc1ccc2c3c(n(CCCn4ccnc4)c(=O)c2c1)-c1ccccc1C3=O` the growth was 47.9% (inactive).
In the case of `OC1(c2ccccc2)c2ccccc2N(c2ccccc2)c2ccc(Cl)cc21` (stereo not given), the growth is reported as -12.5% (active).
For `O=C(Nc1ccc(Nc2ccncc2)cc1)c1ccc(Nc2ccnc3ccc([N+](=O)[O-])cc23)cc1`, the growth was 94.7% (inactive).
`O=C(Nc1cc(Cl)cc(Cl)c1)Oc1c(Cl)c(Cl)c(Cl)c(Cl)c1Cl` was tested, and the growth was 71.2% (inactive).
For `N=C(N)c1ccc(-c2ccc(-c3cc(Cl)cc(Cl)c3)s2)s1`, the growth was -52.8% (active).
For `CCCCNC(=O)c1ccc2c(c1)nc(-c1ccccc1)n2C1CCCCC1`, the growth was 95.9% (inactive).
For `Nc1cc(Br)cc2c1[nH]c(=O)c1ccccc12`, the growth was 91.7% (inactive).
`COc1ccc2c(c1)CC[C@@H]1[C@@H]2CC[C@]2(C)c3c(cc(C#N)c4c3sc3ccccc34)C[C@@H]12` was tested, and the growth was 106% (inactive).
With `O=C(Nc1ncc(Cc2ccccc2)s1)c1sc2ccccc2c1Cl` the growth was 26.6% (inactive).
In the case of `COc1ccc(C/C(C)=C(\c2ccc(O)cc2)c2ccc(OCCN3CCCCC3)cc2)cc1`, the growth is reported as 79.2% (inactive).
`O=C(/C=C/c1ccccc1)N(C1CCCCC1)C1CCCCC1` was tested, and the growth was 73.8% (inactive).
`CCN1C(=O)N(CC)C2C1NN=c1s/c(=C\c3ccc(OC)cc3)c(=O)n12` (stereo not given) was tested, and the growth was 10% (inactive).
`CN(C)c1ccc(C(=S)c2ccc(N(C)C)cc2)cc1` was tested, and the growth was 67% (inactive).
With `Oc1ccc(-c2nc3ccc4[nH]ncc4c3c3c2CCCC3)c(F)c1` the growth was 15.7% (inactive).
With `CCCn1c(=S)sc2c(NNC(C)=O)nc(C)nc21` the growth was 89.1% (inactive).
For `CCOC(=O)c1[nH]cc2c1CCc1sc(Nc3ccccn3)nc1-2`, the growth was 70.2% (inactive).
For `COc1cc(-c2ccc[nH]2)[nH]c1/C=C1\N=C(C)C(CC(=O)OCC(C)(C)C)=C1C`, the growth was -69.1% (active).
For `CC(C)C1C2=C(NCCN1C(=O)c1ccncc1)C(C)(C)N(Cc1ccccc1)C2=O` (stereo not given), the growth was 95.2% (inactive).
For `CC(C)n1c2ccc(Br)cc2c2c3c(c4c5ccccc5ccc4c21)C(=O)NC3=O`, the growth was 98.3% (inactive).
With `Nc1nc(C(=O)N/N=C/c2ccc(F)cc2)nn1-c1ccc(S(N)(=O)=O)cc1` the growth was 95% (inactive).
For `Cc1cccc(NC(=O)Cn2cc(CN3CCN(c4ccnc5cc(Cl)ccc45)CC3)nn2)c1`, the growth was 94.1% (inactive).
`N#CSc1c[nH]c2ccc(/C=C/C(=O)/C=C(O)/C=C/c3ccc4[nH]cc(SC#N)c4c3)cc12` was tested, and the growth was 12.4% (inactive).
In the case of `N#CC1=C(N)Oc2c(sc3c(F)cccc23)C1c1ccc([N+](=O)[O-])cc1` (stereo not given), the growth is reported as 4.46% (active).
With `CCN1C2CCC1/C(=C\c1ccccc1)C(=O)/C2=C/c1ccccc1` the growth was 72.9% (inactive).
`O=C(/C=C/c1cn(-c2ccccc2)nc1-c1ccccc1)CCC(=O)NO` was tested, and the growth was 91.5% (inactive).
For `CCN(CC)CCOc1ccc(C(=O)/C=C\c2ccc(Cl)cc2Cl)cc1`, the growth was 21.7% (inactive).
In the case of `O=C(NN1C(=O)CSC1c1cccc([N+](=O)[O-])c1)c1ccc(NC(=O)c2ccccn2)cc1` (stereo not given), the growth is reported as 100% (inactive).
With `COc1ccc(/C=C(\C(=O)NCc2cccnc2)S(=O)(=O)c2ccccc2)cc1OC` the growth was 45.7% (inactive).
In the case of `CCOc1ccc(/C=C/C(=O)c2cccc(OCCCOc3cccc(C(=O)/C=C/c4ccc(OCC)cc4)c3)c2)cc1`, the growth is reported as 85.4% (inactive).
